Compound activity deposited in PubChem by National Center for Advancing Translational Sciences (NCATS).
Shown are actives, neighbours in structure and some others; about 19% of the full set was active somewhere.
CHX counter: affects cycloheximide protein synthesis inhibition readout, counter-screen; cell reporter, cycloheximide protein synthesis inhibition counterscreen; max response, %; 12% of 300,000 active; in the data active = max response mostly above about 13%, no sharp cut-off; inactive = mostly below about 14%; also: read at 38.3 µM for the half of the compounds with a filed dose
Pf growth 96h: P. falciparum growth inhibition at 96 hours. 6.9% of 320,000 active. P. falciparum luciferase reporter growth, 96 h. AID 504834. Potency, µM (doses to about 28.7 µM), hits mostly inhibitors
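Two-generation exposure (96 h) targets delayed-death phenotype. Reporter parasites carrying integrated firefly luciferase, in red cells at 2% hematocrit and 0.05% parasitemia final, kept at 37 C, 5% CO2; luminescence loss indicates inhibition.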
AMA1-RON2 inh: inhibitors of Plasmodium falciparum AMA1-RON2 interaction; 0.2% of 360,000 active; AID 720542; AlphaScreen AMA1-biotinylated RON2 peptide binding; Potency, µM (series often up to 58.2 µM), most hits filed as inhibitors; also: nearly all actives have a fitted effect of over 45% in size
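AMA1 (3D7) with his tag at 25 nM final met compounds first, then biotinylated RON2 peptide at 25 nM; detection used donor plus acceptor beads, 10 µg/mL apiece, read by AlphaScreen after 30 min at room temperature.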
Shiga toxin inh: blocks Shiga toxin action in Vero cells; Vero cells, Shiga toxin protein synthesis inhibition reporter; inhibition, % at 38.7 µM; 9.2% of 290,000 active; in the data active = inhibition mostly above about 28%, no sharp cut-off; inactive = mostly below about 43%
SARS PLpro yeast: SARS-CoV PLP inhibition in yeast | S. cerevisiae expressing SARS-CoV PLpro, growth rescue | Potency, µM (top dose mostly 32.9 µM), hits mostly activators | 0.19% of 330,000 active | AID 485353; calls by dose curve; also: nearly all actives have a fitted effect of over 55% in size
Pf growth 48h: inhibits P. falciparum growth in the first generation, 48 h; Potency, µM (titrated, usually from 28.7 µM), most hits filed as inhibitors; P. falciparum luciferase growth in erythrocytes, 48 h; AID 504832; 5.9% of 310,000 active
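Here the parasites carry a stable luciferase gene and grow inside erythrocytes in Albumax-based RPMI medium with compound for one erythrocytic cycle. Activity is scored as loss of luminescent signal.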
A number is an active result; [ ] = another dose, or the depositor's remark. Unless noted, calls follow the shape of the dose curve; as a rule, active = well fitted curve in the direction sought with a large enough effect; inconclusive = small, poorly fitted or top-dose-only effect, or another doubt; inactive = no such curve, though single readings can be large; an effect the other way counts as inactive or inconclusive.

For COc1cccc(C(=O)Nc2nnc(-c3cccs3)o2)c1 the results were CHX counter 32.5, Pf growth 96h inactive, AMA1-RON2 inh inactive, Shiga toxin inh inactive and SARS PLpro yeast inactive.
`Cc1cc2oc(=O)cc(CN3CCCCC3)c2cc1O` gave CHX counter 27.3, Pf growth 96h inactive, AMA1-RON2 inh inactive, Shiga toxin inh inactive, SARS PLpro yeast inactive and Pf growth 48h inactive.
O=C(N/N=C/c1ccc([N+](=O)[O-])cc1)c1cccc2cc[nH]c12 was read as CHX counter 16, Pf growth 96h inconclusive, AMA1-RON2 inh inactive, Shiga toxin inh inactive, SARS PLpro yeast inactive and Pf growth 48h inactive.
Screening CC(=O)N1CCc2c(sc(NC(=O)C3CCN(S(=O)(=O)c4cccs4)CC3)c2C(N)=O)C1 returned Pf growth 96h inconclusive, AMA1-RON2 inh inactive, SARS PLpro yeast inactive and Pf growth 48h 12µM.
COc1ccc(C(=O)N/N=C(/C)c2cccc(NC(=O)c3ccccc3F)c2)cc1 was read as CHX counter inactive, Pf growth 96h inconclusive, AMA1-RON2 inh inactive, Shiga toxin inh inactive, SARS PLpro yeast inactive and Pf growth 48h inactive.
Screening Cc1nnc(SCc2cc(=O)[nH]c(=S)[nH]2)s1 returned CHX counter inactive, Pf growth 96h inconclusive, AMA1-RON2 inh inactive, Shiga toxin inh inactive, SARS PLpro yeast inactive and Pf growth 48h inactive.
For O=C1CCCN1CC(O)CS(=O)(=O)Cc1ccccc1Cl (centres undefined) the results were CHX counter inactive, Pf growth 96h inactive, AMA1-RON2 inh inactive, Shiga toxin inh inactive, SARS PLpro yeast inactive and Pf growth 48h inactive.
`Cc1ccc2[nH]c3c(NCCN4CCOCC4)ncnc3c2c1` gave CHX counter 14.1, Pf growth 96h inactive, AMA1-RON2 inh inactive, Shiga toxin inh 52.6, SARS PLpro yeast inactive and Pf growth 48h 4.15µM.
Screening CC(C)c1ccc(S(=O)(=O)N2CCN(C(=O)C3=COCCO3)CC2)cc1 returned AMA1-RON2 inh inactive and SARS PLpro yeast inactive.
Nc1cc(OCC(F)(F)F)cc([N+](=O)[O-])c1 was read as CHX counter inactive, Pf growth 96h inactive, AMA1-RON2 inh inactive, Shiga toxin inh inactive, SARS PLpro yeast inactive and Pf growth 48h inactive.
For CCCC1Cc2c(sc(NC(=S)NC(=O)c3ccccc3)c2C#N)CO1 (centres undefined) the results were CHX counter inactive, Pf growth 96h inconclusive, Shiga toxin inh inactive, SARS PLpro yeast inactive and Pf growth 48h inactive.
`C[C@@H]1ON(C)[C@H]2C[C@H]3c4[nH]c5ccccc5c4CCN3C[C@@H]12` gave AMA1-RON2 inh inactive.
Screening CCn1c(SCc2nc3ccccc3s2)nnc1-c1cccs1 returned CHX counter 59, Pf growth 96h 10µM, AMA1-RON2 inh inactive, Shiga toxin inh 59, SARS PLpro yeast inconclusive and Pf growth 48h inactive.
CCN1CCN(c2c(/C=C3\SC(=S)N(Cc4ccco4)C3=O)c(C)c(C#N)c(=O)n2C)CC1 was read as CHX counter inactive, Pf growth 96h inconclusive, AMA1-RON2 inh inactive, Shiga toxin inh inactive, SARS PLpro yeast inactive and Pf growth 48h 2.3µM.
Screening CSc1sc(-c2ccnc(SCC(=O)C(C)(C)C)n2)c2c1C(=O)CC(C)(C)C2 returned CHX counter inactive, Pf growth 96h 4.7µM, AMA1-RON2 inh inactive, Shiga toxin inh inactive, SARS PLpro yeast inactive and Pf growth 48h inconclusive.
`CC(C)c1cccc(C(C)C)c1NC(=O)c1ccc(-c2cc(Cl)ccc2Cl)o1` gave AMA1-RON2 inh inactive.
Screening C/C(=N\NC(=O)c1ccn(C)n1)c1ccco1 returned CHX counter 39.7, Pf growth 96h inconclusive, AMA1-RON2 inh inactive, Shiga toxin inh 85.1, SARS PLpro yeast inactive and Pf growth 48h inactive.
CCOC(=O)c1cnc(-c2ccccc2)nc1C(F)(F)F was read as CHX counter 51.9, Pf growth 96h inactive, AMA1-RON2 inh inactive, Shiga toxin inh 73.7, SARS PLpro yeast inactive and Pf growth 48h inactive.
For O=C(CNC(=O)c1ccc(Cl)cc1)OCC(=O)c1ccc2c(c1)OCCO2 the results were CHX counter 45, Pf growth 96h inactive, AMA1-RON2 inh inactive, Shiga toxin inh inactive and SARS PLpro yeast inactive.
`CCN1CCCC1CNc1ncnc2c1[nH]c1ccc(Cl)cc12` (centres undefined) gave CHX counter inactive, Pf growth 96h 1.47µM, AMA1-RON2 inh inactive, Shiga toxin inh inactive, SARS PLpro yeast inactive and Pf growth 48h 0.657µM.
COc1ccc(C2=NN(S(C)(=O)=O)C(c3cccs3)C2)cc1 (centres undefined) was read as CHX counter 41, Pf growth 96h inactive, AMA1-RON2 inh inactive, Shiga toxin inh 60, SARS PLpro yeast inactive and Pf growth 48h inactive.
For O=C(Nc1ccc(F)cc1)c1cc(S(=O)(=O)N2CCOCC2)cs1 the results were CHX counter inactive, Pf growth 96h 12µM, AMA1-RON2 inh inactive, Shiga toxin inh inactive, SARS PLpro yeast inactive and Pf growth 48h inactive.
Screening Cc1cn([C@H]2C[C@H](O)[C@@H](CCC(=O)NCC(c3ccccc3)c3ccccc3)O2)c(=O)[nH]c1=O returned AMA1-RON2 inh inactive.
NC(=O)N[C@@H](Cc1c[nH]c2ccccc12)C(=O)OCC(=O)N1CCCCC1 was read as CHX counter inactive, Pf growth 96h inactive, AMA1-RON2 inh inactive, Shiga toxin inh inactive, SARS PLpro yeast inactive and Pf growth 48h 12µM.
Screening O=C(Nc1ccc2c(c1)OCCO2)C1CCN(C(=O)c2ccc(F)cc2)CC1 returned CHX counter 31.2, Pf growth 96h inactive, AMA1-RON2 inh inactive, Shiga toxin inh 108.6, SARS PLpro yeast inactive and Pf growth 48h inactive.
`NC(=O)NCCC1=CCCCC1` gave CHX counter inactive, Pf growth 96h inactive, AMA1-RON2 inh inactive, Shiga toxin inh inactive and SARS PLpro yeast inactive.
`c1ccc2c(c1)nc(N1CCOCC1)c1ccccc12` gave CHX counter inactive, Pf growth 96h inactive, AMA1-RON2 inh inactive, Shiga toxin inh inactive, SARS PLpro yeast inactive and Pf growth 48h inconclusive.
Screening N#CC1(NC(=O)COC(=O)c2ccccc2SCC(=O)N2CCCC2)CCCCC1 returned CHX counter inactive, Pf growth 96h inconclusive, AMA1-RON2 inh inactive, Shiga toxin inh inactive, SARS PLpro yeast inactive and Pf growth 48h inactive.
For Cc1cccc(-n2c(SC(C)C(=O)O)nc3sc4c(c3c2=O)CCCC4)c1 (centres undefined) the results were CHX counter inactive, Pf growth 96h inactive, AMA1-RON2 inh inactive, Shiga toxin inh inactive, SARS PLpro yeast inactive and Pf growth 48h inactive.
For COc1ccccc1-n1c(C)nc2cc(C(=O)NCCN3CCOCC3)ccc21 the results were CHX counter inactive, Pf growth 96h inconclusive, AMA1-RON2 inh inactive, Shiga toxin inh inactive, SARS PLpro yeast inactive and Pf growth 48h inactive.
